# Screening data: PubChem, Center for Chemical Genomics, University of Michigan
# Dicer processing: inhibitors of human Dicer processing of pre-microRNA | cat-ELCCA pre-miR-21 Dicer processing, chemiluminescence; active compounds read high | Q9UPY3 | z-score at 25 µM | 6% of 47,000 active; in the data active means z-score above about 3, passing the limit was not always enough;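 further: plate controls were vehicle for no effect and no enzyme for full effect; higher signal means more uncleaved substrate so more Dicer inhibition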
# * hit, by the source's call. Many of the other results were omitted from the sample, so hits are more common in it than they were.
SMILES,Dicer processing
CC(C)(C)NC(=O)Cn1c(=O)oc2ccc(Cl)cc21,-1
Cc1nc2c(cnn2-c2ccccc2)c(=O)n1NC(=O)Nc1ccc(Cl)c(Cl)c1,4.7*
COc1ccc(OC)c(S(=O)(=O)N2CCN(C)CC2)c1,-1.2
CC(c1ccccc1)c1nnc(N)s1 (centres undefined),0.97
CCOC(=O)c1c(C)oc2ccc(OCC(=O)OC(C)(C)C)cc12,0.63
CSc1nnc2c(n1)OC(c1ccc(C(=O)O)cc1)Nc1ccc(Br)cc1-2 (centres undefined),0.21
Cc1ccc2c(c1)N(C)/C(=C/c1sc3ccccc3[n+]1CCO)S2,1.1
Cc1ccc(C)c(C(=O)/C=C/C(=O)O)c1,1.7
O=C1CC(c2ccccc2)CC2=C1C(c1cccc(O)c1)Nc1ccccc1N2 (centres undefined),0.93
O=c1c2cnn(-c3ccccc3)c2nc(-c2ccco2)n1-c1ccccc1,-0.43
CCc1c(C)sc(NC(=O)c2cc3n(n2)C(C(F)(F)F)CC(c2ccco2)N3)c1C#N (centres undefined),4*
O=C1CS(=O)(=O)N(Cc2c(F)cccc2Cl)c2ccccc21,-0.02
Clc1ccc(Cn2nnc(N3CCCCC3)n2)cc1,14
CCN1CCN(Cc2nc3c(c(=O)n(C)c(=O)n3C)n2CCN2CCOCC2)CC1,-1
Cc1ccc2c(C)nc(NC3=NCN(CCN4CCOCC4)CN3)nc2c1,-0.04
CN(C)c1cnn(-c2cnc3ccccc3n2)c(=O)c1Cl,-0.18
O=C(COc1ccccc1)N(Cc1cccs1)C1CCS(=O)(=O)C1 (centres undefined),3.1*
CSc1nnc2c(n1)OC(C1CC=C(C)CC1C)Nc1ccccc1-2 (centres undefined),0.25
CC1(C)OC(=O)C2(C(=O)O1)C1C3C4CC5C6C4C1C6C2C53 (centres undefined),0.94
Cc1cc(-c2onc(C)c2-c2nc(-c3cccc(C(F)(F)F)c3)no2)no1,0.32
CN=C(Nc1ccc(C)cc1C)SC,0.13
CCOC(=O)CNC(=O)c1ccccc1Cl,1.3
COC(=O)c1c(NC(=O)c2ccccc2C(=O)O)sc2c1CCC2,3.1*
CCCCNC(=O)n1nc(SC)cc1-c1sc(-c2cccs2)nc1C,0.33
Cn1c(=O)n(C)c2cc(S(=O)(=O)Nc3ccc(C(=O)O)cc3)ccc21,0.33
SMILES,Dicer processing
Cc1cc(Sc2ccc(C(F)(F)F)cc2[N+](=O)[O-])c(Cl)cc1Cl,-0.53
CCOC(=O)NC(Nc1ccccc1)(C(=O)OCC)C(F)(F)F (centres undefined),1.1
CS(=O)(=N/C=C(\C#N)C(=O)c1ccc(Cl)cc1)c1ccc(Cl)cc1 (centres undefined),-0.68
COc1cc(Sc2ccc(Cl)cc2)ccc1[N+](=O)[O-],-0.52
CC1c2ccsc2CCN1S(=O)(=O)c1cc(C(F)(F)F)cc(C(F)(F)F)c1 (centres undefined),0.66
CC(C)c1ccc2c(c1)CCC1C(C)(CNC(=O)NC(C)(C)C)CCCC21C (centres undefined),1
COC(=O)c1sccc1Oc1ccc(C(F)(F)F)cc1NC(=O)NS(=O)(=O)c1ccc(C)cc1,-0.3
O=C(c1nn2c(C(F)(F)F)cc(-c3ccc(F)cc3)nc2c1Cl)N1CCOCC1,4.2*
CCOC(=O)C1CCN(C(=S)NC2CC3C=CC2C3)CC1 (centres undefined),0.1
CCOC(=O)CCC(=O)Nc1sc2c(c1C(=O)OCC)CCCC2,1.5
Cc1nc(-c2ccc(S(=O)(=O)N3CCCN(c4ccc(C(F)(F)F)cn4)CC3)s2)cs1,2.6
COc1ccc(-c2csc3nc(-c4ccc(F)cc4)oc(=O)c23)cc1,0.76
Cc1ccc(-c2nnn(CC(=O)NNC(=O)c3ccco3)n2)cc1,-0.26
CCOC(=O)c1nnn(-c2nonc2N)c1-c1cccc2ccccc12,4*
Cc1nc2ccccc2n1C1CC(=O)N(c2ccc(F)cc2)C1=O (centres undefined),0.57
COC(=O)c1ccc(COC(=O)CCc2nc3ccccc3[nH]c2=O)cc1,2.7
O=C(O)CC(=O)NC(=O)NCc1ccccc1,-0.22
CO/N=C1\CCCc2c(C(=O)N/N=C/c3ccc(Cl)cc3)sc(SC)c21,-0.84
Fc1ccc(-n2ncc(-c3nnnn3-c3ccccc3)c2-c2cccc(Cl)c2)cc1,0.87
Cc1ccsc1/C=C/c1noc(-c2ccccc2O)n1,3.3*
COc1ccc(S(=O)(=O)N2CCN(S(=O)(=O)c3ccccc3)CC2)cc1,0.85
CSc1nc(N)nc(N2CCCC2)n1,-1.8
Cc1nn2c(=O)/c(=C/c3ccccc3Cl)sc2nc1=O,-0.34
CSc1ncc(C#N)c2nc(-c3ccc(N(C)C)cc3)nn12,-0.81
COC(=O)C1=C(O)CSC1=Nc1ccccc1F,0.19
SMILES,Dicer processing
O=C(COC(=O)c1cc(Cl)ccc1O)c1ccc(-c2ccccc2)cc1,6.1*
O=[N+]([O-])c1cc(S(=O)(=O)N2CCOCC2)ccc1N1CCOCC1,-2.3
N/C(=N\OC(=O)Nc1ccc(Cl)cc1)c1nccnc1Sc1ccc(Cl)cc1,2.6
Cc1cccc(NC(c2cccnc2)c2ccc3cccnc3c2O)c1 (centres undefined),-0.49
COc1ccccc1Nc1n[nH]c(C)c1[N+](=O)[O-],1.9
Cc1nc2c(cnn2-c2ccccc2)c(=O)n1-c1cccc2ccccc12,3.2*
Cc1ccc(CNc2ncc(-c3ccc(F)cc3)n2C)cc1,2.2
CC1=CC(C)C2COC(c3ccc4c(c3)OCO4)C1C2C (centres undefined),4*
COc1ccc2nc(C3C(=O)c4ccccc4C3=O)cc(Cl)c2c1,6.5*
CCc1ccc(C(=O)CC2(O)C(=O)N(C(C)C)c3ccccc32)cc1 (centres undefined),-0.88
c1ccc2c(c1)nc(NCc1ccncc1)n2CCN1CCOCC1,2.5
Cn1c(-c2ccc(F)cc2)cnc1NCc1ccccc1F,1.6
CC1=C(C(N)=O)C(c2ccc(O)cc2)n2nnnc2N1 (centres undefined),-0.08
COc1cccc(CN(C)C)c1O,-1.3
Cn1nc(NC(=O)CC(C)(C)CC(=O)O)c2c(F)cccc21,-0.1
Cc1ccc(C2CC(c3cccc(C)c3)n3ncnc3N2)cc1 (centres undefined),-0.36
COc1cc(C(CC(=O)O)CC(=O)CNc2ccc3c(c2)OCCCO3)cc(OC)c1OC (centres undefined),0.59
O=C(c1cc(O)c(O)c([N+](=O)[O-])c1)c1ccccc1F,-0.16
Cn1cnc(S(=O)(=O)NCC2CCN(S(=O)(=O)c3ccccc3)CC2)c1,1.2
O=C(c1ccc(Br)cc1)C(C(=O)N1CCCCC1)n1ccccc1=O (centres undefined),3.3*
N#Cc1c(NC(=O)CSc2nnnn2-c2ccccc2)sc2c1CCCC2,-1.4
C/C(Cc1nnn(-c2cc(C)on2)n1)=N\OC(=O)Nc1ccc(Cl)cc1,0.71
CCCCc1c(C)c(C#N)c2nc3ccccc3n2c1N1CCN(CCO)CC1,2.5
O=S(=O)(Nc1ccc(Br)cc1)c1ccccc1,1.8
CN(C)/C=N/S(=O)(=O)c1ccc(-n2nc(C(F)(F)F)cc2-c2cccs2)cc1,-3.1
SMILES,Dicer processing
CCOc1cc(C2C(C(=O)OC3CCCCC3)=C(C)NC3=C2C(=O)CC(C)(C)C3)ccc1OC(C)=O (centres undefined),5.4*
O=C1c2ccccc2C(=O)C1C(C[N+](=O)[O-])c1c(Cl)cccc1Cl (centres undefined),-0.15
CC(C)NC(=S)Nc1ccc(F)c(Cl)c1,13
CN(C)c1ccc2c3c(cccc13)C(=O)N(c1ccccc1)C2=O,3.4*
Cn1c(=O)c(Nc2ccccc2)c2c3c(cccc31)C(=O)c1ccccc1-2,3.3*
CCOC(=O)C1=C(N)Oc2ccc3ccccc3c2C1c1ccc2c(c1)OCO2 (centres undefined),-0.89
COc1ccc(OC)c(SCC(=O)N2CCc3c([nH]c4ccccc34)C2C(F)(F)F)c1 (centres undefined),0.53
Cn1c2c(c(=O)n(C)c1=O)CN(CCCCCCO)CN2,-2.1
